# Values joined by “and” are separate entries in the source; they are usually repeats but may differ in a detail not shown here. Equal values may be shown once. The panel holds about 83,000 compounds, 20% with a hit somewhere; the sample as a whole holds those more often.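 Percent growth is the endpoint: 0 to 100 indicates growth inhibition (40 means 60% inhibition), 0 means no net growth, and negative values indicate cell death.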 Active and inactive are the calls of the source. The calls were made as follows: active = growth percent below 10; inactive = the rest.
# Columns and labels:
# Assay in all cases: NCI-60 one-dose screen, 48 h (100 = growth as untreated, 0 = no growth, -100 = all killed)
# Conditions in all cases: 10 µM unless noted
# UACC-62 melanoma = system: UACC-62 melanoma
# TK-10 renal = system: TK-10 renal
# HCT-15 colon = system: HCT-15 colon
# HT29 colon = system: HT29 colon
# SNB-19 CNS = system: SNB-19 CNS
# U251 CNS = system: U251 CNS
# PC-3 prostate = system: PC-3 prostate
# SK-MEL-5 melanoma = system: SK-MEL-5 melanoma
# SK-MEL-28 melanoma = system: SK-MEL-28 melanoma
# EKVX NSCLC = system: EKVX NSCLC
# SN12C renal = system: SN12C renal
# UO-31 renal = system: UO-31 renal
# ACHN renal = system: ACHN renal
# CAKI-1 renal = system: CAKI-1 renal
# A498 renal = system: A498 renal
# CCRF-CEM leukemia = system: CCRF-CEM leukemia
# MOLT-4 leukemia = system: MOLT-4 leukemia
# LOX IMVI melanoma = system: LOX IMVI melanoma
# SK-MEL-2 melanoma = system: SK-MEL-2 melanoma
structure (smiles),measurement,setting,value
O=C1NC(N/N=C\c2ccccc2)=N/C1=C/c1ccccc1,growth,UACC-62 melanoma,-53.2% [100 µM] (active) and -100% [100 µM] (active)
same,growth,TK-10 renal,-49.7% [100 µM] (active) and -77.5% [100 µM] (active)
Nc1ccc2[nH]c(-c3ccccc3)cc(=O)c2c1,growth,HCT-15 colon,73.7% (inactive)
same,growth,HT29 colon,78.7% (inactive)
same,growth,SNB-19 CNS,88.7% (inactive)
same,growth,U251 CNS,72.9% (inactive)
same,growth,PC-3 prostate,74.1% (inactive)
same,growth,SK-MEL-5 melanoma,58.2% (inactive)
same,growth,UACC-62 melanoma,77.6% (inactive)
same,growth,SK-MEL-28 melanoma,86.5% (inactive)
same,growth,EKVX NSCLC,96.1% (inactive)
same,growth,SN12C renal,98.2% (inactive)
same,growth,UO-31 renal,89.9% (inactive)
same,growth,TK-10 renal,123% (inactive)
same,growth,ACHN renal,102% (inactive)
same,growth,CAKI-1 renal,72.2% (inactive)
same,growth,A498 renal,84.2% (inactive)
same,growth,CCRF-CEM leukemia,67.9% (inactive)
same,growth,MOLT-4 leukemia,63.8% (inactive)
Cc1ccc2c(/C=C/c3ccc(N(C)C)cc3)ccc(C(C)C)cc1-2,growth,UACC-62 melanoma,68.4% [100 µM] (inactive) and 58.1% [100 µM] (inactive)
same,growth,TK-10 renal,104% [100 µM] (inactive) and -33% [100 µM] (active)
COC(=O)[C@H]1CCCN1C(=O)C1CCCN1C(=O)[C@@H](Cc1ccccc1)NC(=S)Nc1cc(C(F)(F)F)cc(C(F)(F)F)c1 (some centres undefined),growth,HCT-15 colon,95.8% (inactive) and 75.5% (inactive)
same,growth,HT29 colon,111% (inactive) and 72.6% (inactive)
same,growth,SNB-19 CNS,92.1% (inactive) and 86.7% (inactive)
same,growth,U251 CNS,98.8% (inactive) and 77% (inactive)
same,growth,PC-3 prostate,101% (inactive) and 53.3% (inactive)
same,growth,SK-MEL-5 melanoma,100% (inactive) and 88.2% (inactive)
same,growth,UACC-62 melanoma,94.7% (inactive) and 90.3% (inactive)
same,growth,LOX IMVI melanoma,103% (inactive) and 88.1% (inactive)
same,growth,SK-MEL-28 melanoma,109% (inactive) and 99.4% (inactive)
same,growth,SK-MEL-2 melanoma,109% (inactive) and 103% (inactive)
same,growth,SN12C renal,96.1% (inactive) and 84% (inactive)
same,growth,UO-31 renal,94.6% (inactive) and 59.1% (inactive)
same,growth,TK-10 renal,114% (inactive) and 90% (inactive)
same,growth,ACHN renal,98.4% (inactive) and 85.6% (inactive)
same,growth,CAKI-1 renal,89.2% (inactive)
same,growth,A498 renal,96.6% (inactive) and 81.4% (inactive)
same,growth,CCRF-CEM leukemia,106% (inactive) and 72.2% (inactive)
Cc1cc(S(=O)(=O)O)c(NC(=O)c2oc3cc(O)ccc3c(=O)c2C)cc1Cl,growth,UACC-62 melanoma,85.1% [100 µM] (inactive) and 89.4% [100 µM] (inactive)
same,growth,TK-10 renal,90.8% [100 µM] (inactive) and 91.7% [100 µM] (inactive)
N/C(=N\N=C\c1ccc2c(c1)OCO2)N/N=C\c1ccc2c(c1)OCO2,growth,HCT-15 colon,103% (inactive) and 93.7% (inactive)
same,growth,HT29 colon,88.4% (inactive) and 13% (inactive)
same,growth,U251 CNS,99.4% (inactive) and 84.6% (inactive)
same,growth,PC-3 prostate,103% (inactive) and 89.6% (inactive)
same,growth,SK-MEL-5 melanoma,112% (inactive)
same,growth,UACC-62 melanoma,112% (inactive) and 90.7% (inactive)
same,growth,SK-MEL-28 melanoma,112% (inactive) and 45.6% (inactive)
same,growth,SK-MEL-2 melanoma,103% (inactive) and 136% (inactive)
same,growth,EKVX NSCLC,113% (inactive)
same,growth,UO-31 renal,99.5% (inactive) and 77.3% (inactive)
same,growth,TK-10 renal,140% (inactive) and 153% (inactive)
same,growth,ACHN renal,111% (inactive) and 97.7% (inactive)
same,growth,CAKI-1 renal,99% (inactive) and 103% (inactive)
same,growth,A498 renal,121% (inactive) and 85.9% (inactive)
same,growth,CCRF-CEM leukemia,50.6% (inactive) and 45.3% (inactive)
same,growth,MOLT-4 leukemia,95.4% (inactive) and 50.3% (inactive)
C[C@@H]1CC[C@H]2C(C)(C)[C@H]3C[C@@]12CC[C@@]3(C)O,growth,UACC-62 melanoma,80.1% [100 µM] (inactive) and 6.26% [100 µM] (active)
same,growth,TK-10 renal,87.1% [100 µM] (inactive) and 15.8% [100 µM] (inactive)
CN1CCN(CCC=C2c3ccccc3Sc3ccc(S(=O)(=O)N(C)C)cc32)CC1,growth,HCT-15 colon,46.4% (inactive) and 59.2% (inactive)
same,growth,HT29 colon,4.86% (active) and 4.22% (active)
same,growth,PC-3 prostate,52.7% (inactive) and 61.6% (inactive)
same,growth,SK-MEL-5 melanoma,26.4% (inactive) and 69.1% (inactive)
same,growth,UACC-62 melanoma,-42.7% (active)
same,growth,LOX IMVI melanoma,15.9% (inactive) and 40.7% (inactive)
same,growth,SK-MEL-28 melanoma,-54.1% (active) and -73.3% (active)
same,growth,SK-MEL-2 melanoma,68.5% (inactive) and 53.7% (inactive)
same,growth,EKVX NSCLC,80.1% (inactive) and 84.8% (inactive)
same,growth,SN12C renal,56.9% (inactive) and 76.4% (inactive)
same,growth,UO-31 renal,36.7% (inactive) and 56.9% (inactive)
same,growth,TK-10 renal,70.5% (inactive) and 87.2% (inactive)
same,growth,CAKI-1 renal,48.5% (inactive) and 94.9% (inactive)
same,growth,A498 renal,73.5% (inactive) and 62.1% (inactive)
same,growth,CCRF-CEM leukemia,54.2% (inactive) and 31.6% (inactive)
same,growth,MOLT-4 leukemia,46.3% (inactive) and 28.2% (inactive)
